This note sets out measurements from PubChem BioAssay (EPA / NIEHS).

Calls of active or inactive are those of the source. Rule for the calls: active = hit-call score of the fitted dose curve at least 0.9, where 1 is the maximum; inactive = score below 0.9.

Assay [1] can be described thus: ATG_GLI_CIS: Attagene CIS-FACTORIAL HepG2 Assay for human Zinc Finger Protein GLI1 (AID 2282945). The conditions noted are these: HepG2, Attagene cis-factorial reporter mRNA, GLI element; actives raise or lower the signal. In short, it runs like this:
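Bidirectional curve fits relative to DMSO, using reporter mRNA levels from RT-PCR plus capillary electrophoresis. Cells were HepG2 transiently carrying cis-regulated reporter constructs, harvested 24 h after dosing.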

Assay [2] concerns the target Bile acid receptor (Homo sapiens) (UniProt Q96RI1). The assay is described as follows: ATG_IR1_CIS: Attagene CIS-FACTORIAL HepG2 Assay for human Nuclear Receptor Subfamily 1 Group H Member 4 (NR1H4), IR1 submotif (AID 2282946). The following applies: IR1 reporter transcription, actives raise or lower the signal. In short, it runs like this:
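HepG2 cells transiently transfected with multiplexed cis-element reporter units read endogenous transcription factor activity. After 24 h compound exposure, reporter mRNA was quantified by RT-PCR, fluorescent labelling, HpaI digestion and capillary electrophoresis; bidirectional fitting versus DMSO baseline.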

Assay [3] can be described thus: ATG_ISRE_CIS: Attagene CIS-FACTORIAL HepG2 Assay for human Interferon Regulatory Factor 1 (IRF1) binding to an Interferon-Stimulated Response Element (ISRE) (AID 2282948). The conditions noted are these: HepG2 ISRE cis-reporter (Attagene), mRNA transcription readout; actives raise or lower the signal. In short, it runs like this:
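Signal reflects induction or loss of ISRE-linked reporter mRNA in transiently transfected HepG2 cells after a 24 h treatment, detected by fluorescent RT-PCR fragments on capillary electrophoresis and normalised to DMSO.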

Assay [4] is described as follows: ATG_M_06_CIS: Attagene CIS-FACTORIAL HepG2 Assay for M06 Transcription Factor (Internal Marker) (AID 2282950). The following applies: HepG2 Attagene CIS-FACTORIAL M06 internal marker reporter; actives raise or lower the signal. In short, it runs like this:
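Terse: HepG2, transient MRTU transfection (FuGene 6), 24 h dosing; total RNA, oligo(dT) RT, PCR, FAM label, HpaI cut, capillary electrophoresis; bidirectional fit vs DMSO baseline; background-control endpoint.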

Assay [5] addresses Hypoxia-inducible factor 1-alpha (Homo sapiens) (UniProt Q16665). The assay can be described thus: ATG_HIF1a_CIS: Attagene CIS-FACTORIAL HepG2 Assay for human Hypoxia Inducible Factor 1 (HIF1A) (AID 2282951). The following applies: HepG2 Attagene cis-factorial HIF1a reporter transcription; actives raise or lower the signal. In short, it runs like this: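 Activity is fitted in both directions relative to DMSO. Reporter transcripts are read by RT-PCR, fluorescent primer extension and capillary electrophoresis after 24 h chemical treatment. The cells are HepG2 carrying transiently transfected cis-element-driven reporter units responding to endogenous factors.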

Assay [6] addresses Hepatocyte nuclear factor 6 (Homo sapiens) (UniProt Q9UBC0). The assay can be described thus: ATG_HNF6_CIS: Attagene CIS-FACTORIAL HepG2 Assay for human Hepatocyte Nuclear Factor 6 (HNF6) (AID 2282952). The conditions noted are these: HepG2 Attagene cis-factorial HNF6 reporter transcription; actives raise or lower the signal. In short, it runs like this: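 Twenty-four-hour chemical treatment of reporter-transfected HepG2 cells precedes RNA isolation, DNase-treated reverse transcription and PCR of reporter sequences. Labelled fragments are sized by capillary electrophoresis and fitted bidirectionally versus DMSO.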

In assay [7] the target is Heat shock factor protein 1 (Homo sapiens) (UniProt Q00613). The assay is described as follows: ATG_HSE_CIS: Attagene CIS-FACTORIAL HepG2 Assay for human Heat Shock Transcription Factor 1 (HSE) (AID 2282953). The following applies: HepG2 HSE cis-reporter, Attagene RNA transcription; actives raise or lower the signal. A digest of the protocol:
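Read-out: fluorescence of reporter-specific RT-PCR fragments separated by capillary electrophoresis. HepG2 carrying transfected cis-element reporter units; 24 h dosing; activity fitted in both directions relative to DMSO baseline.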

Assay [8] in a line: ATG_MRE_CIS: Attagene CIS-FACTORIAL HepG2 Assay for human Metal Responsive Element (MRE) (AID 2282954). The conditions noted are these: HepG2 MRE cis-reporter transcription, Attagene multiplex; actives raise or lower the signal. In short, it runs like this: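 Multiplexed cis-reporter assay in human HepG2 liver cells, 24 h incubation with test chemical. Reporter transcripts measured by RT-PCR and capillary electrophoresis; values from bidirectional curve fitting versus DMSO.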

The nature of assay [9]: ATG_PBREM_CIS: Attagene CIS-FACTORIAL HepG2 Assay for human Phenobarbital-responsive Enhancer Module (PBREM) (AID 2282955). The conditions noted are these: HepG2 PBREM cis-reporter, Attagene multiplexed transcription; actives raise or lower the signal. In short, it runs like this: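 Endogenous transcription factor activity was read from reporter transcripts in transiently transfected human HepG2 liver cells after 24 h dosing. RT-PCR products were fluorescently labelled, HpaI-cut and sized by capillary electrophoresis; activity fitted bidirectionally against DMSO baseline.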

Assay [10] deals with Paired box protein Pax-6 (Homo sapiens) (UniProt P26367). The assay is described as follows: ATG_Pax6_CIS: Attagene CIS-FACTORIAL HepG2 Assay for human Paired Box 6 (PAX6) (AID 2282956). The following applies: HepG2 CIS-FACTORIAL PAX6 reporter transcription, RNA readout; actives raise or lower the signal. A digest of the protocol:
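Values derive from bidirectional curve fitting of reporter mRNA signal relative to DMSO. HepG2 cells bearing transfected cis-regulated MRTUs were exposed for 24 h; transcripts were read by RT-PCR and capillary electrophoresis.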

Assay [11] is described as follows: ATG_PXRE_CIS: Attagene CIS-FACTORIAL HepG2 Assay for human Pregnane X Receptor Element (PXRE) (AID 2282957). The following applies: HepG2 Attagene CIS-FACTORIAL PXRE reporter, mRNA; actives raise or lower the signal. A digest of the protocol: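 Bidirectional activity, baselined to DMSO, derived from reporter mRNA fluorescence (RT-PCR plus capillary electrophoresis) in HepG2 cells bearing cis-promoter reporter units, 24 h exposure.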

Assay [12] in a line: ATG_RORE_CIS: Attagene CIS-FACTORIAL HepG2 Assay for human RAR-related Orphan Receptor Element (RORE) (AID 2282959). The conditions noted are these: HepG2 Attagene cis-factorial RORE reporter, mRNA; actives raise or lower the signal. In short, it runs like this:
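RORE reporter transcripts reflecting endogenous factor activity were read after 24 h compound exposure of transfected HepG2 cells, using reverse transcription, PCR, fluorescent labelling and capillary electrophoresis sizing. Gain or loss fitted against DMSO.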

Assay [13] can be described thus: ATG_Sox_CIS: Attagene CIS-FACTORIAL HepG2 Assay for human SRY-box transcription factor (SOX) (AID 2282960). The following applies: HepG2 Attagene cis-factorial SOX reporter, mRNA; actives raise or lower the signal. A digest of the protocol:
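Reporter transcripts, measured by RT-PCR and capillary electrophoresis of labelled fragments, report endogenous SOX transcription factor activity. Transiently transfected human HepG2 cells receive chemical for 24 h; changes in either direction are fitted relative to DMSO.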

The target in assay [14] is Transcription factor Sp1 (Homo sapiens) (UniProt P08047). The assay can be described thus: ATG_Sp1_CIS: Attagene CIS-FACTORIAL HepG2 Assay for human Specificity Protein 1 (Sp1) (AID 2282961). The conditions noted are these: HepG2 Sp1 cis-reporter transcription, actives raise or lower the signal. In short, it runs like this: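 Read-out is reporter transcript level, measured by RT-PCR and fluorescent capillary electrophoresis after 24 h chemical treatment. System: transiently transfected HepG2 cells reporting endogenous transcription factor activity; gain or loss fitted against DMSO baseline.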

The nature of assay [15]: ATG_SREBP_CIS: Attagene CIS-FACTORIAL HepG2 Assay for human Sterol Regulatory Element Binding (SREBP) (AID 2282962). The conditions noted are these: HepG2 Attagene cis-factorial SREBP reporter, mRNA; actives raise or lower the signal. A digest of the protocol:
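Values derive from bidirectional curve fitting with DMSO as baseline. The underlying measurement is reporter mRNA from cis-element-regulated units in transiently transfected HepG2, quantified by RT-PCR and capillary electrophoresis after 24 h exposure.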

The target in assay [16] is Signal transducer and activator of transcription 3 (Homo sapiens) (UniProt P40763). The assay is described as follows: ATG_STAT3_CIS: Attagene CIS-FACTORIAL HepG2 Assay for human Signal Transducer and Activator of Transcription 3 (STAT3) (AID 2282963). The following applies: HepG2, Attagene cis-factorial STAT3 reporter transcription; actives raise or lower the signal. In short, it runs like this: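 Cis-factorial format: endogenous transcription factors in HepG2 drive transfected reporter units. After 24 h treatment, reporter RNA was reverse-transcribed, amplified, FAM-labelled and HpaI-digested before CE analysis; activity scored in both directions against DMSO.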

A short description of assay [17]: ATG_TA_CIS: Attagene CIS-FACTORIAL HepG2 Assay for human TA Basal Promoter (AID 2282964). The conditions noted are these: HepG2 Attagene CIS-factorial TA basal promoter reporter; actives raise or lower the signal. In short, it runs like this:
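Transfected HepG2, 24 h compound exposure; RNA → RT-PCR → FAM primer extension → HpaI cut → CE fluorescence. Gain/loss-of-signal fitted against DMSO negative control. Background-control readout.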

A short description of assay [18]: ATG_M_32_CIS: Attagene CIS-FACTORIAL HepG2 Assay for M32 Transcription Factor (Internal Marker) (AID 2282949).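 Note: background control marker of the multiplexed CIS panel rather than a real target.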 The conditions noted are these: HepG2 Attagene cis-factorial M32 reporter, mRNA; actives raise or lower the signal. In short, it runs like this: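 Transient MRTU transfection of HepG2; 24 h compound treatment; TriZol RNA, oligo(dT) RT, reporter PCR, 6-FAM primer extension, HpaI cut, CE. Gain/loss of signal vs DMSO.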

Assay [19] can be described thus: ATG_PPRE_CIS: Attagene CIS-FACTORIAL HepG2 Assay for human Peroxisome Proliferator-activated Response Element (PPRE) (AID 2282958). The conditions noted are these: HepG2 PPRE cis-element reporter, Attagene transcription factor profiling; actives raise or lower the signal. A digest of the protocol: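 Endogenous PPRE-driven transcription is measured in HepG2 cells carrying transfected multi-reporter constructs. Reporter transcripts are quantified by RT-PCR, HpaI digestion and capillary electrophoresis 24 h after dosing. DMSO baseline, bidirectional fit.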

Assay [20] is described as follows: ATG_GRE_CIS: Attagene CIS-FACTORIAL HepG2 Assay for human Glucocorticoid Response Elements (GRE) (AID 2282947). The conditions noted are these: HepG2 GRE cis-reporter, Attagene multiplex mRNA; actives raise or lower the signal. In short, it runs like this:
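Multiplexed cis-reporter mRNA induction, HepG2, 24 h post-dose. RT-PCR, FAM-labelled, HpaI-digested amplicons by CE. Bidirectional fit vs DMSO.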

Sequence of Signal transducer and activator of transcription 3 (Homo sapiens) (P40763 whole entry, looked up): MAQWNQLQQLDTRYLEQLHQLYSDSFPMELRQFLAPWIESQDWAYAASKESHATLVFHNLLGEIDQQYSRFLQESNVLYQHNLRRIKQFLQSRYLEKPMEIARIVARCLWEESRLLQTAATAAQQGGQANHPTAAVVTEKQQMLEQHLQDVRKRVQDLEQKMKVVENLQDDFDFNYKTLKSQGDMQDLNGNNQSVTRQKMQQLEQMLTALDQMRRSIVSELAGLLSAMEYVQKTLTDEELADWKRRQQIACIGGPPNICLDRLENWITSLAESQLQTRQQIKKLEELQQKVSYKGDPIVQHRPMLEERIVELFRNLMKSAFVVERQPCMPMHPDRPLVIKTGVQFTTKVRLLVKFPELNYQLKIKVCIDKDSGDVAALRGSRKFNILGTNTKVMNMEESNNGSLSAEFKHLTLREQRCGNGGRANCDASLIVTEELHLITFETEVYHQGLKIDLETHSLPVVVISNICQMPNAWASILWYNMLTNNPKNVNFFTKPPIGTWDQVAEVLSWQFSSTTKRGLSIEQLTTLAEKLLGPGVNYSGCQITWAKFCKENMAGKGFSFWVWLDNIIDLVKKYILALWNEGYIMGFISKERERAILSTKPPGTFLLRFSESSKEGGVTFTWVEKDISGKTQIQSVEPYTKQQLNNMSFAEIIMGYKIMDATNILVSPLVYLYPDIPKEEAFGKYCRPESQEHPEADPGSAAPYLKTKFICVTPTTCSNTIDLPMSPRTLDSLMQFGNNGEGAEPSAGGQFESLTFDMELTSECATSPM
Sequence of Paired box protein Pax-6 (Homo sapiens) (P26367 whole entry, looked up): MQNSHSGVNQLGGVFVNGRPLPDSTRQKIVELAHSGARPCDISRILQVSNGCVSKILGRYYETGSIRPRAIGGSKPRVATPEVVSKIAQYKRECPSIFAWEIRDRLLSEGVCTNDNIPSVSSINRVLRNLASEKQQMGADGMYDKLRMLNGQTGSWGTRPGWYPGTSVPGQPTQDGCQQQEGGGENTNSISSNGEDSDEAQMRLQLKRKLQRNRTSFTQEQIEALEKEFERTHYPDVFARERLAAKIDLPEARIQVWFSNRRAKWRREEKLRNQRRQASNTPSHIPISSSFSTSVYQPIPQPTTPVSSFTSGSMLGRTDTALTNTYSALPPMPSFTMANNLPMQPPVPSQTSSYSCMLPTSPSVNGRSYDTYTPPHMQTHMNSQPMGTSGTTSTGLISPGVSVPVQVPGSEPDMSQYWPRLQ
Sequence of Bile acid receptor (Homo sapiens) (Q96RI1 whole entry, looked up): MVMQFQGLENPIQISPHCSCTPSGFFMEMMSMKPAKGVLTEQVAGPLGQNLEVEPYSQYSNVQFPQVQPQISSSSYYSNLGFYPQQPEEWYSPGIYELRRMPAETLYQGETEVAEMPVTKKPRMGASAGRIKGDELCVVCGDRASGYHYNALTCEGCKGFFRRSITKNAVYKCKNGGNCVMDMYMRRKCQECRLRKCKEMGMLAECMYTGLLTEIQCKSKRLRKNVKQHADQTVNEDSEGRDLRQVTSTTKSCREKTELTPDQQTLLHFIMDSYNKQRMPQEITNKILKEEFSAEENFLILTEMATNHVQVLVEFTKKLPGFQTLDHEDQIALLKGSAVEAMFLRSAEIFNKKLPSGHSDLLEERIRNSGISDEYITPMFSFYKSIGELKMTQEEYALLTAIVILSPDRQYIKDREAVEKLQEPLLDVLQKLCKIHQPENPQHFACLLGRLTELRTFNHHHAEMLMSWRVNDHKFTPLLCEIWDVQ
Sequence of Hepatocyte nuclear factor 6 (Homo sapiens) (Q9UBC0 whole entry, looked up, the tested form may be a part): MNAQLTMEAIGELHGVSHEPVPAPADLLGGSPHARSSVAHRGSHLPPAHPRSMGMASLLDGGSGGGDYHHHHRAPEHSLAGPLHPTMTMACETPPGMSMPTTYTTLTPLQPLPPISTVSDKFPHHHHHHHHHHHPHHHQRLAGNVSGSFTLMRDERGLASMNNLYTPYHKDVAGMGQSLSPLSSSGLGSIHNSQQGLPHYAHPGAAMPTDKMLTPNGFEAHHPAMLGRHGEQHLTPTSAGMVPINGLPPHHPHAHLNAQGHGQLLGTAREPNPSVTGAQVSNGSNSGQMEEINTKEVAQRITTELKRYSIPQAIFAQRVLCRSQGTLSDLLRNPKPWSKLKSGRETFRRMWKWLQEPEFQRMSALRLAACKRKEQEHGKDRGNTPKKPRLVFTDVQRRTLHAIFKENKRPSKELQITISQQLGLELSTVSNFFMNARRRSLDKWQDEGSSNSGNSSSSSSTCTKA
Sequence of Heat shock factor protein 1 (Homo sapiens) (Q00613 whole entry, looked up, the tested form may be a part): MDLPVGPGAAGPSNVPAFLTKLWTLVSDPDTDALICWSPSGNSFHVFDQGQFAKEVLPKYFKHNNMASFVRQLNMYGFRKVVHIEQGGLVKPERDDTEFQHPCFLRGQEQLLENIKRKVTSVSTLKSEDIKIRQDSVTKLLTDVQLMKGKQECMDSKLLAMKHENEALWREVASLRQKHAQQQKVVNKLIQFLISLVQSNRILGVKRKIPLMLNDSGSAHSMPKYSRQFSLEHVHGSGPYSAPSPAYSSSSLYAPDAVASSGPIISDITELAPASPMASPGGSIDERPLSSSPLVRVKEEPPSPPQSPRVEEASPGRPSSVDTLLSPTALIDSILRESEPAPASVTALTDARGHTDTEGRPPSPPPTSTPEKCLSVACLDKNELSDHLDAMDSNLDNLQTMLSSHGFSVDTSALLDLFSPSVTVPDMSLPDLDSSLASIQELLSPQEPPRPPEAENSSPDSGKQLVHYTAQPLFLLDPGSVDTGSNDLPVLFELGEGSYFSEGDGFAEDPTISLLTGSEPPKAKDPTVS
Sequence of Transcription factor Sp1 (Homo sapiens) (P08047 whole entry, looked up): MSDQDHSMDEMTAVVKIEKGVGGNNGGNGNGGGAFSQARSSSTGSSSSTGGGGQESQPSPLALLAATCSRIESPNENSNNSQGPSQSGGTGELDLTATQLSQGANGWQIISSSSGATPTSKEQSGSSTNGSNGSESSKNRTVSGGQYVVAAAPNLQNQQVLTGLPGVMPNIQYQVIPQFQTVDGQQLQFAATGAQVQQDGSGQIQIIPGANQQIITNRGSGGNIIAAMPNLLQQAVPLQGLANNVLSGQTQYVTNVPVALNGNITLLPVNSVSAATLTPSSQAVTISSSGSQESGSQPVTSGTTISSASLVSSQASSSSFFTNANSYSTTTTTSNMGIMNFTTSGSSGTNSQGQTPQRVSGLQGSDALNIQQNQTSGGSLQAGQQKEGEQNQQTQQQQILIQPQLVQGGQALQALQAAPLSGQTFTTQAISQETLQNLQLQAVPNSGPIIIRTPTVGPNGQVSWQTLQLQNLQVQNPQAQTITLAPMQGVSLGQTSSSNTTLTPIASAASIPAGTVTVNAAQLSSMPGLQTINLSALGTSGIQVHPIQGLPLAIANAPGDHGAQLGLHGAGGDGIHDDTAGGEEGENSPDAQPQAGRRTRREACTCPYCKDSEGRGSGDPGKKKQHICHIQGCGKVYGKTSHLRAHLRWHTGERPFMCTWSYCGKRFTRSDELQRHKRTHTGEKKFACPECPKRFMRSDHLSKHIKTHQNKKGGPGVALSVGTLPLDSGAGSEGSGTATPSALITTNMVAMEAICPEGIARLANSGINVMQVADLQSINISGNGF
Sequence of Hypoxia-inducible factor 1-alpha (Homo sapiens) (Q16665 whole entry, looked up): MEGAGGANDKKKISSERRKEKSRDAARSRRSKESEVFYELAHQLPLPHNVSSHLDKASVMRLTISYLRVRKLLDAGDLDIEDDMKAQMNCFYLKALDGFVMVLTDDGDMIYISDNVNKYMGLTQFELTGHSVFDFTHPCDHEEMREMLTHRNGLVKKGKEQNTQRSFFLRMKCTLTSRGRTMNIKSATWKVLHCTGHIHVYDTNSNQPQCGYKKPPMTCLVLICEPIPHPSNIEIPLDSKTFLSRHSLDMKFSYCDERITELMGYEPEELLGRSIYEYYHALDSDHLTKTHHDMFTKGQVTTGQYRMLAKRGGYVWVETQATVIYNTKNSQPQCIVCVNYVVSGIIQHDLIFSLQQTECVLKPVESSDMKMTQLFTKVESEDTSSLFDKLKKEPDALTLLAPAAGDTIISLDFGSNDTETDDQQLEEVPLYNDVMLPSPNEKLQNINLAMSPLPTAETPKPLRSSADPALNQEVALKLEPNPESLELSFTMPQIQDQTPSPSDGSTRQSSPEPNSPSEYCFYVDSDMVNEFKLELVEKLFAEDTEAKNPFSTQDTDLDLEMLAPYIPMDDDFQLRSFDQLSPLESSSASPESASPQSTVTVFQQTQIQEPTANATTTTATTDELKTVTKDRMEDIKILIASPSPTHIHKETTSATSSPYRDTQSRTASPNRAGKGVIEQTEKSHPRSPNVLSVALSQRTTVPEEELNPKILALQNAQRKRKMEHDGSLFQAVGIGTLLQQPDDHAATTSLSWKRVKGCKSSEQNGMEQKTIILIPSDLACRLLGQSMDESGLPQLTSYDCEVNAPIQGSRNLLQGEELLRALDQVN

Consider `CC(=O)c1ccccc1O`, for which the outcome in [1], in assay [2], in assay [3], in [4], in assay [5] and in assay [6] was inactive. The call in assay [7], in assay [8], in assay [9], in assay [10], in assay [11] and in assay [12] was inactive. Also, the compound was called inactive in [13], in assay [14], in assay [15], in assay [16] and in assay [17].
As a reminder, the AC50 is the midpoint of the concentration-response curve, whichever way the signal moves. `Cc1ccc(C)c(OCCCC(C)(C)C(=O)O)c1`: the compound was classed as inactive in assay [1], in assay [2], in assay [3], in assay [18], in [4] and in assay [6]. The call in assay [7], in assay [8], in assay [10], in assay [12], in assay [13] and in [14] was inactive. In addition, the compound was called inactive in assay [16]. The AC50 in [11] is 22.5 µM (active).
`CCCCC/C=C\C/C=C\CCCCCCCC(=O)O`: the outcome in [1], in assay [3], in assay [18], in [4], in [6] and in assay [13] was inactive. In addition, the compound was classed as inactive in assay [14], in assay [15] and in assay [16]. Also, the half-maximal activity concentration (AC50) in assay [2] is 76.3 µM (active); in assay [5], 26.6 µM (active); in [7], 150 µM (active); in assay [11], 64.1 µM (active); in assay [19], 35.1 µM (active); in assay [12] it was 39.6 µM (active). In [17], the AC50 is 100 µM (active).
Regarding `CCCCCOC(=O)CCCCC`, the call in assay [1], in assay [20], in [3], in assay [18], in [4] and in [5] was inactive. For the same compound, the compound was classed as inactive in assay [6], in assay [7], in [8], in [9], in assay [10] and in assay [11]. Further, the outcome in [19], in assay [14], in assay [15], in assay [16] and in [17] was inactive.
Regarding `CC(=O)/C=C/C1C(C)=CCCC1(C)C` (stereo not drawn), the compound was called inactive in [1], in assay [2], in assay [3], in [18], in assay [4] and in [5]. The call in [6], in [7], in [8], in assay [12], in [13] and in assay [14] was inactive. The result in assay [15], in assay [16] and in assay [17] was inactive. For the same compound, the AC50 in [11] is 5.09 µM (active).
On to `CC(CC=O)CC(C)(C)C` (stereo not drawn), for which the outcome in assay [1], in assay [2], in assay [3], in [4], in assay [5] and in assay [6] was inactive. Also, the outcome in assay [7], in assay [8], in [9], in assay [10], in assay [19] and in [12] was inactive. Moreover, the call in assay [13], in [14], in assay [15], in assay [16] and in assay [17] was inactive. Besides, the AC50 in assay [11] was 8.08 µM (active).
